# Results published in ChEMBL document CHEMBL3988442, “University of Dundee, Small-Polar-MMV Screening Library” (2021).
# Molecular target: T1, Methionyl-tRNA synthetase, putative (Leishmania donovani (strain BPK282A1)) (UniProt E9BF75)
# T1 sequence (whole entry): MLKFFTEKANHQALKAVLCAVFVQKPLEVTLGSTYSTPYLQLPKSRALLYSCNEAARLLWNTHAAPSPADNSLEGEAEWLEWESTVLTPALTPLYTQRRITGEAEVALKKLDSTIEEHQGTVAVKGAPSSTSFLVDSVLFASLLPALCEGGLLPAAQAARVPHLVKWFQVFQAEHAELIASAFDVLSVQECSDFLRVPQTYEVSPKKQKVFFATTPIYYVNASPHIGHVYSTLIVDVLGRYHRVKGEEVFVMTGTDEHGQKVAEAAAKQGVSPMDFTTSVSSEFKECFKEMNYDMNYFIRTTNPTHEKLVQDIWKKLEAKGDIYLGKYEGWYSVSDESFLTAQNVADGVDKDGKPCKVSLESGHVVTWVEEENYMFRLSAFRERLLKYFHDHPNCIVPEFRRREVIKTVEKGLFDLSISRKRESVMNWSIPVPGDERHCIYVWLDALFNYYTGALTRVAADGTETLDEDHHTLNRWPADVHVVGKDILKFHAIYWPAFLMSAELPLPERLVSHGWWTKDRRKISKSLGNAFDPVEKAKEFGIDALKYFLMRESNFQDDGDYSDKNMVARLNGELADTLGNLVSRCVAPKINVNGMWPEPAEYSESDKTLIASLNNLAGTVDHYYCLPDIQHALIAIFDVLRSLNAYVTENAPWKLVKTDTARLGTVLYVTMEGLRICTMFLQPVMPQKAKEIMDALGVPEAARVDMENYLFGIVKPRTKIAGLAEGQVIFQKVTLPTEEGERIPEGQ
# Assay: Leishmania donovani Methionine tRNA synthetase (LdMetRS):v7. Dose response assay
# Assay type: functional
# Design: conc 80 nM, time 150 minutes
smiles,measurement,setting,value
CN(c1ncnc2c1cnn2C)C1CCCN(c2cccnn2)C1 (stereo not given),PXC50,MAX_EFFECT 40.92592593,< 4
same,PXC50,MAX_EFFECT 46.94835681,< 4
Cc1sc2nc(CN3CCOCC3)nc(NCC3CCCO3)c2c1C (stereo not given),PXC50,MAX_EFFECT 9.836065574,< 4
same,PXC50,MAX_EFFECT 10.69518717,< 4
CN1CCN(c2ccc3ccc(C(=O)N4CCCO4)cn23)CC1,PXC50,MAX_EFFECT 9.85915493,< 4
same,PXC50,MAX_EFFECT 16.48148148,< 4
Cc1sc2nc(C(F)(F)F)nc(N3CCN(S(C)(=O)=O)CC3)c2c1C,PXC50,MAX_EFFECT 4.699738903,< 4
same,PXC50,MAX_EFFECT -2.872062663,< 4
COC(=O)c1sc2nc(C)nc(N(C)Cc3cccnc3)c2c1C,PXC50,MAX_EFFECT 13.66120219,< 4
same,PXC50,MAX_EFFECT 13.90374332,< 4
COc1cc(C(=O)NC2CCCC2)cn2c(N3CCN(S(C)(=O)=O)CC3)ccc12,PXC50,"BOTTOM 3.193013855, HILLSLOPE 0.707285439, MAX_EFFECT 58.33333333, TOP 100.0",4.17
same,PXC50,"BOTTOM -2.394752883, HILLSLOPE 0.813527414, MAX_EFFECT 65.35087719, TOP 100.0",4.43
CCc1cc2c(NC(CC(C)C)C(=O)O)nc(C)nc2s1 (stereo not given),PXC50,MAX_EFFECT 8.0,< 4
same,PXC50,MAX_EFFECT 13.22751323,< 4
N#Cc1cccc(Nc2nccc(N3CCC(NS(=O)(=O)c4cccc(C#N)c4)CC3)n2)c1,PXC50,MAX_EFFECT 35.34883721,< 4
same,PXC50,MAX_EFFECT 46.85314685,< 4
Nc1noc2ccc(-c3cnc4ccc(NCc5ccncc5)nn34)cc12,PXC50,MAX_EFFECT 14.75826972,< 4
same,PXC50,MAX_EFFECT 25.87719298,< 4
CS(=O)(=O)N1CCN(c2ccc3ccc(C(=O)NCC4CC4)cn23)CC1,PXC50,"BOTTOM 3.917889821, HILLSLOPE 2.161741125, MAX_EFFECT 61.66007905, TOP 61.91262666",4.97
same,PXC50,"BOTTOM -0.968460018, HILLSLOPE 1.661925269, MAX_EFFECT 62.22222222, TOP 66.45309128",4.79
Fc1ccc(CN2CCC(F)(F)C3(CCN(c4cnccn4)C3)C2)cc1 (stereo not given),PXC50,MAX_EFFECT 10.88435374,< 4
same,PXC50,MAX_EFFECT 11.21495327,< 4
CCOC(=O)N1CCN(c2nc(CCN)nc3sc(C)c(C)c23)CC1,PXC50,"BOTTOM 0.0282, HILLSLOPE 1.091908383, MAX_EFFECT 72.32375979, TOP 100.0",4.33
same,PXC50,"BOTTOM 1.098813228, HILLSLOPE 1.170601195, MAX_EFFECT 79.37336815, TOP 100.0",4.4
CNc1ccc2ncc(-c3ccc4onc(N)c4c3)n2n1,PXC50,MAX_EFFECT 16.28498728,< 4
same,PXC50,MAX_EFFECT 18.85964912,< 4
COCCN1CCN(c2ccc3ccc(C(=O)NC4CC4)cn23)CC1,PXC50,MAX_EFFECT 43.53741497,< 4
same,PXC50,MAX_EFFECT 48.22429907,< 4
COc1cc2ccc(N3CCN(S(C)(=O)=O)CC3)n2cc1C(=O)NC1CCCC1,PXC50,"BOTTOM 1.185639049, HILLSLOPE 1.624291099, MAX_EFFECT 57.89473684, TOP 63.90970976",4.71
same,PXC50,"BOTTOM -1.038445777, HILLSLOPE 1.129445656, MAX_EFFECT 51.04166667, TOP 100.0",4.35
COCCNc1nc(CN2CCOCC2)nc2sc3c(c12)CCCC3,PXC50,MAX_EFFECT -0.877192982,< 4
same,PXC50,MAX_EFFECT -1.5625,< 4
C[C@@H](Oc1cc(-n2cnc3cc(N)ccc32)sc1C(N)=O)c1ccccc1Cl,PXC50,MAX_EFFECT 24.18604651,< 4
same,PXC50,MAX_EFFECT 25.87412587,< 4
Cc1nc(N2CCC(CCN3CCCC3)CC2)c2ccsc2n1,PXC50,MAX_EFFECT 38.29787234,< 4
same,PXC50,MAX_EFFECT 38.86010363,< 4
CC(=O)NCc1nnc2n1CCN(c1nc(C)nc3sccc13)CC2,PXC50,MAX_EFFECT 6.527415144,< 4
same,PXC50,MAX_EFFECT 9.921671018,< 4
CCN1c2ccc(-c3cncn3CCCn3ccnc3C)cc2CC1C (stereo not given),PXC50,MAX_EFFECT 36.73469388,< 4
same,PXC50,MAX_EFFECT 44.48598131,< 4
CCNc1nc(-c2ccc(C)cc2)cc(C(F)(F)F)n1,PXC50,MAX_EFFECT 4.797979798,< 4
same,PXC50,MAX_EFFECT 5.102040816,< 4
Cc1nc(NC(Cc2ccccc2)C(=O)O)c2c3c(sc2n1)CCCC3 (stereo not given),PXC50,MAX_EFFECT 23.07692308,< 4
same,PXC50,MAX_EFFECT 25.24509804,< 4
CCOc1ccc(CN(C)Cc2nc(N)c3c(C)c(C)sc3n2)cc1,PXC50,MAX_EFFECT 7.466666667,< 4
same,PXC50,MAX_EFFECT 8.994708995,< 4
CCNC(=O)c1ccc2ccc(N(CC)CC)n2c1,PXC50,MAX_EFFECT 16.85185185,< 4
same,PXC50,MAX_EFFECT 25.35211268,< 4
Cc1nc(NC(C(=O)O)C(C)C)c2c(C)c(C)sc2n1 (stereo not given),PXC50,MAX_EFFECT 8.0,< 4
same,PXC50,MAX_EFFECT 9.523809524,< 4
O=C1CC[C@@H](COc2cccc(F)c2Oc2ccc(Cl)cc2)N1,PXC50,MAX_EFFECT 7.462686567,< 4
same,PXC50,MAX_EFFECT 9.316770186,< 4
Cc1nc(N2CCN(c3ccccn3)CC2)c2c3c(sc2n1)CCCC3,PXC50,MAX_EFFECT 22.61306533,< 4
same,PXC50,MAX_EFFECT 22.85012285,< 4
CCCC(=O)N1CCC(c2ncc3c(n2)CCNC3)CC1,PXC50,MAX_EFFECT 6.802721088,< 4
same,PXC50,MAX_EFFECT 13.45794393,< 4
Cc1nc(N2CCCCCC2)c2ccsc2n1,PXC50,MAX_EFFECT 9.6,< 4
same,PXC50,MAX_EFFECT 10.05291005,< 4
Cc1sc2nc(-c3cccs3)nc(N3CCNC(=O)C3)c2c1C,PXC50,MAX_EFFECT 4.8,< 4
same,PXC50,MAX_EFFECT 8.994708995,< 4
